Records with an inconclusive call do not appear. Calls of active or inactive are those of the source. Unless noted, the call rests on the fitted dose curve; in most records, active means well fitted curve in the direction sought with a large enough effect in the repeat runs; inconclusive means weak or mixed curves; inactive means no such curve, though single readings can be large; an effect the other way counts as inactive or inconclusive.

The nature of assay [1]: qHTS assay to identify small molecule agonists of the peroxisome proliferator-activated receptor delta (PPARd) signaling pathway - cell viability counter screen (AID 743211). Further: nearly all actives have a fitted effect of over 55% in size. Further: potency means the concentration at half of the fitted maximal effect. A digest of the protocol: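 PPARd-bla HEK293H cells (UAS-beta-lactamase reporter) were treated with compounds for 17 h at 37 C. Viability was then read in the same wells by CellTiter-Glo luminescence after 30 min at room temperature.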

In assay [2] the target is Peroxisome proliferator-activated receptor delta (Homo sapiens) (UniProt Q03181). The assay can be described thus: qHTS assay to identify small molecule agonists of the peroxisome proliferator-activated receptor delta (PPARd) signaling pathway (AID 743212; calls by dose curve). Summed up:
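HEK293H UAS-bla reporter cells, human PPARd system; compounds delivered in DMSO after 5 h plating, then at 37 C. Beta-lactamase FRET read, 2 h RT substrate step.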

Assay [3] is described as follows: qHTS assay to identify small molecule antagonists of the farnesoid-X-receptor (FXR) signaling pathway - cell viability counter screen (AID 743221; active means well fitted cell-killing curve with a large enough effect in the repeat runs, not every such curve was filed as active; further: nearly all actives have a fitted effect of over 50% in size; further: potency means the concentration at half of the fitted maximal effect). Summed up: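 FXR-UAS-bla HEK 293T cells were treated with test compounds plus chenodeoxycholic acid (50 uM final) for 16 h at 37 C. Cell viability in the same wells was then read as CellTiter-Glo luminescence after 30 min at room temperature.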

Assay [4] deals with Vitamin D3 receptor (Homo sapiens) (UniProt P11473). The assay can be described thus: qHTS assay to identify small molecule agonists of the vitamin D receptor (VDR) signaling pathway (AID 743222; calls by dose curve). A digest of the protocol: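 Quantitative HTS agonist-mode screen: compounds in DMSO were pin-transferred onto VDR-bla cells and incubated 16 h at 37C, 5% CO2. Reporter activity was detected with LiveBLAzer B/G FRET substrate after 2 h at room temperature.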

Assay [5] in a line: qHTS assay to identify small molecule antagonists of the vitamin D receptor (VDR) signaling pathway - cell viability counter screen (AID 743225). Further: nearly all actives have a fitted effect of over 50% in size. Further: potency means the concentration at half of the fitted maximal effect. A digest of the protocol:
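VDR-bla HEK 293T cells, 4 h pre-incubation at 37C, then compound plus 1-alpha,25-dihydroxyvitamin D3 (3 nM final) for 16 h. After the beta-lactamase FRET read, CellTiter-Glo was added to the same wells; luminescence after 30 min at room temperature.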

Assay [6] is described as follows: qHTS assay to identify small molecule agonists of the NFkB signaling pathway - cell viability counter screen (AID 1159515; calls by dose curve; further: nearly all actives have a fitted effect of over 55% in size; further: potency means the concentration at half of the fitted maximal effect). A digest of the protocol: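 Multiplexed viability readout: after the 5 hr compound exposure and 1.5 hr FRET substrate step, CellTiter-Glo reagent went into the same NFkB-bla ME-180 wells; ATP luminescence was measured after 30 min at room temperature.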

Assay [7] in a line: qHTS assay to identify small molecule agonists of the endoplasmic reticulum stress response signaling pathway (AID 1159516; active means well fitted activation curve with a large enough effect in the signal ratio in the repeat runs, not every such curve was filed as active; the % refers to the signal ratio). A digest of the protocol: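 Tox21 10K library screened in quantitative HTS format on ESRE-bla HeLa cells, a beta-lactamase reporter under ER stress response element control; 5 hr treatment, FRET read.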
The target of assay [8] is Nuclear receptor ROR-gamma (Homo sapiens) (UniProt P51449). Nature of the assay: qHTS assay to identify small molecule antagonists of the retinoid-related orphan receptor gamma (ROR-gamma) signaling pathway (AID 1159521; further: nearly all actives have a fitted effect of over 50% in size; further: potency means the concentration at half of the fitted maximal effect). A digest of the protocol: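 Tet-on RORγ CHO cells carrying a ROR response element–luciferase reporter were pretreated with compounds for 2 h, then induced with 1 uM (final) doxycycline hyclate for 16 h at 37 C. Antagonism was read as decreased ONE-Glo luminescence.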

Assay [9] can be described thus: qHTS assay to identify small molecule agonists of the AP-1 signaling pathway - cell viability counter screen (AID 1159525; calls by dose curve; further: nearly all actives have a fitted effect of over 55% in size; further: potency means the concentration at half of the fitted maximal effect). Summed up: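 Luminescent ATP readout (Cell Titer Glo, 30 min RT), normalised to DMSO and tetra n-octyl ammonium bromide controls. Cells were ME-180 AP-1-bla in 0.5% dialyzed FBS Opti-MEM, with a 5 h, 37 °C compound exposure.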
Assay [10] is described as follows: qHTS assay to identify small molecule antagonists of the retinoid-related orphan receptor gamma (ROR-gamma) signaling pathway - cell viability counter screen (AID 1159520). Further: nearly all actives have a fitted effect of over 50% in size. Further: potency means the concentration at half of the fitted maximal effect. A digest of the protocol:
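Cytotoxicity was read from cellular ATP (CellTiter-Glo luminescence) after 16 hr at 37 C with 1 uM doxycycline induction. The inducer was added 2 hr after compound transfer to Tet-on ROR gamma CHO cells.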

Assay [11] can be described thus: qHTS assay to identify small molecule agonists of the AP-1 signaling pathway (AID 1159526; calls by dose curve).
The target in assay [12] is Vitamin D3 receptor (Homo sapiens) (UniProt P11473). Nature of the assay: qHTS assay to identify small molecule antagonists of the vitamin D receptor (VDR) signaling pathway (AID 743223; active means well fitted inhibition curve with a large enough effect in the signal ratio in the repeat runs, not every such curve was filed as active; the % refers to the signal ratio). Summed up: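 VDR-bla cells were plated, incubated 4 h at 37C, then given compound and 1alpha,25-dihydroxyvitamin D3 (3 nM final). After 16 h at 37C, LiveBLAzer B/G FRET substrate was added for 2 h at room temperature and fluorescence read.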

Assay [13] in a line: qHTS assay to identify small molecule agonists of the vitamin D receptor (VDR) signaling pathway - cell viability counter screen (AID 743224). Further: nearly all actives have a fitted effect of over 50% in size. Further: potency means the concentration at half of the fitted maximal effect. A digest of the protocol: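 Viability is measured in the same wells as the VDR-bla reporter assay: after 16 h compound treatment and 2 h substrate loading, CellTiter-Glo is added and luminescence read 30 min later.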
The nature of assay [14]: qHTS assay to identify small molecule antagonists of the peroxisome proliferator-activated receptor delta (PPARd) signaling pathway - cell viability counter screen (AID 743213). Further: nearly all actives have a fitted effect of over 50% in size. Further: potency means the concentration at half of the fitted maximal effect. Summed up: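 HEK293H PPARd UAS-bla cells, 5 h pre-incubation, compound + L165041 300 nM final, 17 h 37 C; B/G FRET substrate 2 h RT; then CellTiter-Glo 30 min RT, luminescence.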
In assay [15] the target is Bile acid receptor (Homo sapiens) (UniProt Q96RI1). The assay can be described thus: qHTS assay to identify small molecule agonists of the farnesoid-X-receptor (FXR) signaling pathway (AID 743220; active means well fitted activation curve with a large enough effect in the signal ratio in the repeat runs, not every such curve was filed as active; the % refers to the signal ratio). A digest of the protocol: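 Beta-lactamase reporter under UAS control in GeneBLAzer FXR HEK 293T cells (5000/well) measured with LiveBLAzer FRET substrate after 2 h at room temperature. Compound exposure lasted 16 h at 37C.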

Assay [16] is described as follows: qHTS assay to identify small molecule agonists of the farnesoid-X-receptor (FXR) signaling pathway - cell viability counter screen (AID 743218). Further: nearly all actives have a fitted effect of over 45% in size. Further: potency means the concentration at half of the fitted maximal effect. A digest of the protocol: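 Cytotoxicity counter-screen run in parallel, same wells: FXR-UAS-bla HEK 293T cells dosed 16 h at 37 C, viability read by CellTiter-Glo luminescence after 30 min at room temperature.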
In assay [17] the target is Retinoic acid receptor RXR-alpha (Homo sapiens) (UniProt P19793). Nature of the assay: qHTS assay to identify small molecule agonists of the RXR signaling pathway (AID 1159527; calls by dose curve; further: nearly all actives have a fitted effect of over 35% in size). Summed up:
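GeneBLAzer RXR-alpha-UAS-bla HEK 293T cells in medium with 2% charcoal-stripped FBS, pre-incubated 5 hr at 37 C, then exposed to compounds 16 hr. Beta-lactamase reporter read by FRET substrate, 2 hr room temperature, 460/530 nm emission.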

Assay [18] addresses Peroxisome proliferator-activated receptor delta (Homo sapiens) (UniProt Q03181). The assay can be described thus: qHTS assay to identify small molecule antagonists of the peroxisome proliferator-activated receptor delta (PPARd) signaling pathway (AID 743215; active means well fitted inhibition curve with a large enough effect in the signal ratio in the repeat runs, not every such curve was filed as active; the % refers to the signal ratio;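 further: cells stimulated with agonist L165041 at 300 nM final during compound exposure; series mostly up to about 62 µM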). A digest of the protocol: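 Inhibition of L165041-driven (300 nM final) PPARd signaling is scored in HEK293H UAS-bla cells. Exposure lasts 17 h at 37 C; beta-lactamase activity is then read by FRET substrate fluorescence after 2 h at room temperature.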

Assay [19] can be described thus: qHTS assay to identify small molecule agonists of the endoplasmic reticulum stress response signaling pathway - cell viability counter screen (AID 1159517; calls by dose curve; further: nearly all actives have a fitted effect of over 50% in size; further: potency means the concentration at half of the fitted maximal effect). A digest of the protocol: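 Cells, HeLa ESRE-bla; density, 1,500/well; dosing, 5 hr at 37 C, 5% CO2; readout, CellTiter-Glo luminescence after 30 min RT.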

Chain of Vitamin D3 receptor (Homo sapiens) (P11473 whole entry, looked up): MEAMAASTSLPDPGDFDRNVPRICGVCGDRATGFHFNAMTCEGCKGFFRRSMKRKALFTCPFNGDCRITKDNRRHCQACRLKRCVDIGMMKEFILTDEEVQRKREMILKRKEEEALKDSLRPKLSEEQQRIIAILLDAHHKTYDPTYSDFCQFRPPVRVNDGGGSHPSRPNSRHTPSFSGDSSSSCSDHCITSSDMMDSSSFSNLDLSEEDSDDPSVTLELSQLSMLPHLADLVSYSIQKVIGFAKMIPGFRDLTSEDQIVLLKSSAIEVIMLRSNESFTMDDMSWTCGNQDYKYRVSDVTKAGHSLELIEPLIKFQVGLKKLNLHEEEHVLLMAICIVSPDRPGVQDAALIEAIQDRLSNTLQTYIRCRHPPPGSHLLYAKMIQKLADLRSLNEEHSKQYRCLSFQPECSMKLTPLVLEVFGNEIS
Chain of Retinoic acid receptor RXR-alpha (Homo sapiens) (P19793 whole entry, looked up): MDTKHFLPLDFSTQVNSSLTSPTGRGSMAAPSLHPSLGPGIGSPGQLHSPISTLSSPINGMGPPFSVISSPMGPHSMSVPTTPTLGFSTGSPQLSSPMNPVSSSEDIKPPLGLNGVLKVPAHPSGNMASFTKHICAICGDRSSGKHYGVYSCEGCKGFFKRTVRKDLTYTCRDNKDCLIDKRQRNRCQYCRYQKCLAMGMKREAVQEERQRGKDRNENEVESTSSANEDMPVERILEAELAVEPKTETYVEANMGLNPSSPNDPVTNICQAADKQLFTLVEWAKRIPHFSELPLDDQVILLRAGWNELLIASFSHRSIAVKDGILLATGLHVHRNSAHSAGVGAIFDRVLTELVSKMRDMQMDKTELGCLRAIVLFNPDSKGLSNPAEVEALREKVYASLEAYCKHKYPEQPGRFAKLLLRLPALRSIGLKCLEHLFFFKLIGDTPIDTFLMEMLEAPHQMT
Chain of Peroxisome proliferator-activated receptor delta (Homo sapiens) (Q03181 whole entry, looked up): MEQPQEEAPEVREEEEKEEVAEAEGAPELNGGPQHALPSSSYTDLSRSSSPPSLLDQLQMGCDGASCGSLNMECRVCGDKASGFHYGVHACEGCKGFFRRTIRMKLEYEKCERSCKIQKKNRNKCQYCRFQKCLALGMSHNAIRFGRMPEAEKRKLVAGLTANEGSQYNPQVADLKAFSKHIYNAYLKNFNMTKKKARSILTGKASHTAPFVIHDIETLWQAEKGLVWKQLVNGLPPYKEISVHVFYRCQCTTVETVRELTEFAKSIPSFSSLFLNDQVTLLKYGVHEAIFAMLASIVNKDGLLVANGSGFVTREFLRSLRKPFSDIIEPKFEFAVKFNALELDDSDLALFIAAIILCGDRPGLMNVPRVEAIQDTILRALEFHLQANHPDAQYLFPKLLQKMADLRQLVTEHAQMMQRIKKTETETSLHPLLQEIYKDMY
Chain of Bile acid receptor (Homo sapiens) (Q96RI1 whole entry, looked up): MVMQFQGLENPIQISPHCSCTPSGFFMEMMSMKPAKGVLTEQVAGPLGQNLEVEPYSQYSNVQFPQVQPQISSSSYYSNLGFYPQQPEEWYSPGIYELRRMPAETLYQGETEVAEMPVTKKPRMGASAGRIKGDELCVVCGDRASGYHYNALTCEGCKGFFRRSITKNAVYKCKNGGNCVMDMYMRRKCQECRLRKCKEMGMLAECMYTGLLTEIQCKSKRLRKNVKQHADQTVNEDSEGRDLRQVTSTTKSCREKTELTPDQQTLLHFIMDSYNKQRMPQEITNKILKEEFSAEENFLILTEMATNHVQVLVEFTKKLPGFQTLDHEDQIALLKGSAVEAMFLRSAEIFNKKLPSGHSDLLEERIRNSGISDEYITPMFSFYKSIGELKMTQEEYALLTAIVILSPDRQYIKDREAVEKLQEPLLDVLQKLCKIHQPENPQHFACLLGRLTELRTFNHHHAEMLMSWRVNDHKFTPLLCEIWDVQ

On to `CCCCCCCc1ccc(O)cc1`, for which the figures for the Potency in assay [1] and in assay [9] were 21900 nM (active) and 54900 nM (active), respectively. Moreover, the Potency entry in [2], in assay [3], in assay [4], in assay [5], in [6] and in assay [7] was “inactive” in each case. The Potency entry in assay [8] was “inactive”.

Take `CCOP(=S)(OCC)SC(CCl)N1C(=O)c2ccccc2C1=O` (centres undefined): the Potency result in assay [1], in assay [2], in [3], in [5], in [6] and in [7] was “inactive” each time. Also, the Potency entry in assay [10], in [8] and in [11] was “inactive” throughout.

Take `CN(C)CCc1c[nH]c2ccccc12`: the Potency result in assay [1], in [3], in assay [12], in assay [13], in [5] and in [6] was “inactive” throughout. Also, the Potency result in assay [7], in [10], in assay [8] and in [9] was “inactive” in each case.

In the case of `C[C@]12Cc3cn[nH]c3C[C@@H]1CC[C@@H]1[C@@H]2CC[C@@]2(C)[C@H]1CC[C@]2(C)O`, the Potency was 29800 nM (active) in assay [14]; 29800 nM (active) in [13]; 23900 nM (active) in [6]; 13300 nM (active) in [8]; 23900 nM (active) in [9]. Also, the Potency entry in assay [15], in assay [4], in assay [5], in [7] and in assay [10] was “inactive” each time.

Turning to `Oc1cc(Cl)cc(Cl)c1`, the Potency entry in assay [1], in assay [2], in [14], in assay [16], in [3] and in [4] was “inactive” each time. In addition, the Potency entry in assay [12], in [5], in assay [6], in assay [7], in assay [10] and in assay [8] was “inactive” in each case. Also, the Potency entry in assay [11] and in [17] was “inactive” throughout.

In the case of `S=C=NCCc1ccccc1`, the Potency entry in assay [2], in assay [14], in assay [18], in [12], in assay [13] and in assay [6] was “inactive” each time. In addition, the Potency entry in assay [7] and in [9] was “inactive” each time.

Take `CCCCC/C=C\C/C=C\C/C=C\C/C=C\CCCC(=O)NCC(=O)O`: the Potency entry in assay [4], in assay [13], in assay [6], in [7], in assay [10] and in assay [8] was “inactive” in each case. For the same molecule, in assay [17], the Potency entry was “inactive”.

On to `CC1CCCC1`, for which the Potency entry in assay [1], in [2], in assay [14], in assay [18], in assay [16] and in assay [4] was “inactive” each time. The Potency entry in assay [12], in assay [13], in assay [5], in assay [6], in [7] and in assay [10] was “inactive” in each case. Moreover, the Potency entry in assay [8] and in [9] was “inactive” in each case.

`BrCCCBr`: the Potency entry in [2], in assay [14], in assay [18], in assay [16], in [3] and in [4] was “inactive” in each case. The Potency result in assay [12], in assay [13], in [5], in assay [6], in [19] and in assay [10] was “inactive” in each case. Besides, the Potency result in assay [8], in [9], in [11] and in assay [17] was “inactive” each time.

As to `C=C(C)C(=O)[O][Sn]([CH2]CCC)([CH2]CCC)[CH2]CCC`, the Potency is 871 nM (active) in assay [1]; 616 nM (active) in assay [16]; 977 nM (active) in assay [3]; 1950 nM (active) in assay [5]; 436 nM (active) in assay [6]; 692 nM (active) in assay [19]. For the same molecule, the Potency in assay [10] is 1370 nM (active); in assay [8] it was 306 nM (active); in assay [9], 977 nM (active). In addition, in [4], the Potency result is “inactive”.

With `[F][Sn]([c]1ccccc1)([c]1ccccc1)[c]1ccccc1`, the Potency is 871 nM (active) in assay [1]; 977 nM (active) in assay [14]; 977 nM (active) in assay [16]; 1550 nM (active) in [3]; 490 nM (active) in assay [13]; 692 nM (active) in [5]. Also, the Potency is 7760 nM (active) in [6], 5490 nM (active) in assay [19], 864 nM (active) in assay [10] and 273 nM (active) in [8]. For the same molecule, the Potency result in assay [4] was “inactive”.

Take `[Cl][Hg][c]1ccccc1`: the Potency in [1] was 977 nM (active); in assay [14], 2190 nM (active); in assay [16], 1550 nM (active); in [13], 692 nM (active); in assay [5], 692 nM (active); in assay [6], 3890 nM (active). Besides, the Potency in [19] is 11000 nM (active); in [10], 1090 nM (active); in [8] it was 611 nM (active); in assay [9], 1380 nM (active). Further, the Potency entry in assay [4] was “inactive”.
